Results filed as inconclusive are left out. Where a structure was tested more than once in an assay, its records may differ in their call. Calls of active or inactive are those of the source. Unless noted, calls follow the shape of the full dose curve.
What was measured:
[1] = Nuclear factor erythroid 2-related factor 2/antioxidant responsive element (Nrf2/ARE) small molecule agonists: qHTS cell viability counter screen in human keratinocytes (AID 1919968; active = well fitted curve in the direction sought with a large enough effect in the repeat runs; an effect the other way counts as inactive or inconclusive; also: nearly all actives have a fitted effect of over 55% in size)
In short: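 Seed 1,500 KeratinoSens cells per well, then incubate 5 h at 37 C/5% CO2. Add compounds in DMSO and incubate 23 h. Add CellTiter-Fluor, wait 1 h and read fluorescence.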

[2] = molecular target: Gonadotropin-releasing hormone receptor (Homo sapiens) (UniProt P30968); assay: Human gonadotropin-releasing hormone receptor (GnRHR) small molecule agonists, calcium flux assay in GnRHR-HEK293 cells (AID 1920063); also: nearly all actives have a fitted effect of over 35% in size
Sequence of Gonadotropin-releasing hormone receptor (Homo sapiens) (P30968 whole entry, looked up): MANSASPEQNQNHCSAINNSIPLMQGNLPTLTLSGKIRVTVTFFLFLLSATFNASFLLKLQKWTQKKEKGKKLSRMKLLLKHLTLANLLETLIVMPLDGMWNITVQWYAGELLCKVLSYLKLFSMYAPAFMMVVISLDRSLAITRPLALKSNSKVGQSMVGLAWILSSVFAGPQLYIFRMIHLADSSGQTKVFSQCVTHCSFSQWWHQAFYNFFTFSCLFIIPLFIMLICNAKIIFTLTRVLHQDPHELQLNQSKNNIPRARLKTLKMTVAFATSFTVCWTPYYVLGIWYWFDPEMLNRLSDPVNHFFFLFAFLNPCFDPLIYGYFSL
In short: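 Cells: HEK293 stably expressing human GnRHR. Steps: overnight (18 h) culture, 1 h calcium dye loading at 37 C, compound addition, kinetic fluorescence read at 480/540 nm. Each compound tested at 15 concentrations in triplicate.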

[3] = molecular target: KiSS-1 receptor (Homo sapiens) (UniProt Q969F8); assay: Human kisspeptin (KISS1R) small molecule agonists, calcium flux assay in KISS1R-HEK293 cells (AID 1920064; active = well fitted curve in the direction sought with a large enough effect in the repeat runs; an effect the other way counts as inactive or inconclusive)
Sequence of KiSS-1 receptor (Homo sapiens) (Q969F8 whole entry, looked up): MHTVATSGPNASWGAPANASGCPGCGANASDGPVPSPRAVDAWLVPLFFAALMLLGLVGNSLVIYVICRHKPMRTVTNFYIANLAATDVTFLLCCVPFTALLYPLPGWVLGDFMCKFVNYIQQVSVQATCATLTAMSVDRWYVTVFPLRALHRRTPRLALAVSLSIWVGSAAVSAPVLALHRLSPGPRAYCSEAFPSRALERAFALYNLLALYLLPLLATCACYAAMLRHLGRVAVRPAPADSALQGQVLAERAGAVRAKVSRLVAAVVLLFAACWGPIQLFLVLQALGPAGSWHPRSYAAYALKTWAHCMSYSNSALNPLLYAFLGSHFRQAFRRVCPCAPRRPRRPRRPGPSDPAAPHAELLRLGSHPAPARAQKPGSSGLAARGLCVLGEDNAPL
In short: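 Cells plated and incubated 18 h; dye added, 1 h at 37 C; compounds in DMSO pinned in; signal read at 480/540 nm every second for 3 min. Each compound tested at 15 concentrations in triplicate.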

[4] = G protein-coupled receptor (GPCR) small molecule agonists, calcium flux assay: HEK293 wild type cell line counter screen (AID 1920065)
In short: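 Counter-screen of the Tox21 10K library for non-specific calcium release: dye-loaded cells received compounds in DMSO and were monitored by kinetic fluorescence (480/540 nm, 3 min). Fifteen concentrations, run in triplicate.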

[5] = p53 small molecule agonists, cell-based qHTS assay with human liver microsomes (AID 1963577);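 also: p53 response element beta-lactamase reporter cells with liver microsomes plus NADPH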
In short: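 HLM-supplemented p53RE-bla reporter assay: 16 h compound exposure at 37 C, microsomes and NADPH each 0.5 mg/mL final, read by fluorescence intensity.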

[6] = p53 small molecule agonists, cell-based qHTS assay with human liver microsomes: qHTS cell viability counter screen (AID 1963579); also: nearly all actives have a fitted effect of over 45% in size
In short: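 Viability of p53RE-bla cells is measured as CellTiter-Glo luminescence following a 16 h, 37 C incubation with compound, liver microsomes from human donors and NADPH.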

[7] = p53 small molecule agonists, cell-based qHTS assay with rat liver microsomes: qHTS cell viability counter screen (AID 1963580); also: nearly all actives have a fitted effect of over 45% in size
In short: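 Intracellular ATP, by CellTiter-Glo luminescence, defines viability. HCT-116 p53RE-bla cells, 4,000 per well, were compound-treated in the presence of rat liver microsomes and NADPH for 16 h at 37 C.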

[8] = p53 small molecule agonists, cell-based qHTS assay: qHTS cell viability counter screen (AID 1963581); also: nearly all actives have a fitted effect of over 45% in size
In short: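 Cells: HCT-116 with p53 response element-driven beta-lactamase. Treatment: 16 h, 37 C, compounds in DMSO. Read: CellTiter-Glo luminescence after 30 min RT.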

[9] = p53 small molecule agonists, cell-based qHTS assay (AID 1963582; active = well fitted activation curve with a large enough effect in the signal ratio in the repeat runs, not every such curve was filed as active; the % refers to the signal ratio)
In short: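 Quantitative HTS in p53RE-bla cells: after a 5 h settling period, compounds delivered in DMSO were left on cells for 16 h at 37 C, and reporter induction was measured as fluorescence following 2 h substrate loading.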

[10] = molecular target: 5-hydroxytryptamine receptor 2A (Homo sapiens) (UniProt P28223); assay: 5-hydroxytryptamine receptor 2A (HTR2A) small molecule antagonists, cell-based qHTS assay (AID 1963586); also: nearly all actives have a fitted effect of over 45% in size
Sequence of 5-hydroxytryptamine receptor 2A (Homo sapiens) (P28223 whole entry, looked up): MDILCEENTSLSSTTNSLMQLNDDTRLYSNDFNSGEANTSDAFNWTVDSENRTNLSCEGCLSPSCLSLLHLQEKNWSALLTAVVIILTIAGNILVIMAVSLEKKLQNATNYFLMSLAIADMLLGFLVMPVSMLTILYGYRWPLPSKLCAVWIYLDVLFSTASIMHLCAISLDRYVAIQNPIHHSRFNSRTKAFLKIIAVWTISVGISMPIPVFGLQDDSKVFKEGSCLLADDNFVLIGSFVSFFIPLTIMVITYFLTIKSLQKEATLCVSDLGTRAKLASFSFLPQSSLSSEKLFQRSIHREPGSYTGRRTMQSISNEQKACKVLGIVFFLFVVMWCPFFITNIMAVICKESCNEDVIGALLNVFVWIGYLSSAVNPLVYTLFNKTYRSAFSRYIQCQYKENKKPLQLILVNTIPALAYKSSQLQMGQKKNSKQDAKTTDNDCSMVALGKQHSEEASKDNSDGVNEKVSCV
In short: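 Antagonist-mode intracellular calcium assay: DOI (4 nM) added after 5 min compound pre-incubation at room temperature to dye-loaded HTR2A-CHO cells. Fluorescence followed for 3 min, sampled every second.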

[11] = molecular target: 5-hydroxytryptamine receptor 2A (Homo sapiens) (UniProt P28223); assay: 5-hydroxytryptamine receptor 2A (HTR2A) small molecule agonists, cell-based qHTS assay (AID 1963587); also: nearly all actives have a fitted effect of over 30% in size
In short: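 Kinetic calcium-flux fluorescence (2 min, 1 sec intervals) after compound addition in agonist mode. HTR2A-CHO cells were cultured 18 h, then dye-loaded 1 h at 37 C.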

[12] = molecular target: Muscarinic acetylcholine receptor M1 (Homo sapiens) (UniProt P11229); assay: Cholinergic receptor muscarinic 1 (CHRM1) small molecule antagonists, cell-based qHTS assay (AID 1963588); also: nearly all actives have a fitted effect of over 40% in size
Sequence of Muscarinic acetylcholine receptor M1 (Homo sapiens) (P11229 whole entry, looked up): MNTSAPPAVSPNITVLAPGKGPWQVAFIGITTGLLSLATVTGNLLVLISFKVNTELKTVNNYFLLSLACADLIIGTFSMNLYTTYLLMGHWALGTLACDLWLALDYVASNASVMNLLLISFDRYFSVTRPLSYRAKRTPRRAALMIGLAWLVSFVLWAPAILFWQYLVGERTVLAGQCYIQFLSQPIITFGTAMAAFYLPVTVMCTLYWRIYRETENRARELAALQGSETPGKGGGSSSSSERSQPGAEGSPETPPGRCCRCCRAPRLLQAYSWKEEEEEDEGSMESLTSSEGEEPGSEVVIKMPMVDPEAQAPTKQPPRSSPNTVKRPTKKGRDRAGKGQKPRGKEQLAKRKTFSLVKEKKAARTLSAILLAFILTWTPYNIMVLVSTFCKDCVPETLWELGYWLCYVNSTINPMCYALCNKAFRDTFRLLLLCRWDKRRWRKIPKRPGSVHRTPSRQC
In short: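 CHRM1-CHO calcium-flux assay, antagonist mode. Cells were seeded 18 h, dye-loaded 1 h at 37 C and given compound for 5 min at RT, then acetylcholine was added at 50nM. FDSS fluorescence was read 3 min; 15 concentrations, three runs.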

[13] = molecular target: Muscarinic acetylcholine receptor M1 (Homo sapiens) (UniProt P11229); assay: Cholinergic receptor muscarinic 1 (CHRM1) small molecule agonists, cell-based qHTS assay (AID 1963589); also: nearly all actives have a fitted effect of over 35% in size
In short: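 Agonist-mode qHTS in CHO cells stably carrying human muscarinic M1. Intracellular calcium is tracked by fluorescence every second after compound transfer; each compound runs at 15 concentrations in three independent runs.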

[14] = cAMP Responsive Elements (CRE) small molecule agonists, cell-based qHTS assay (AID 1963590)
In short: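 Agonist mode qHTS in CRE-bla HEK 293T cells: compounds dosed from DMSO for 3 h at 37 C/5% CO2, followed by LiveBLAzer B/G FRET substrate for 2 h at room temperature.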

[15] = molecular target: Beta-2 adrenergic receptor (Homo sapiens) (UniProt P07550); assay: Adrenergic beta2 receptor (ADRB2) small molecule antagonists, cell-based qHTS assay (AID 1963592); also: nearly all actives have a fitted effect of over 50% in size; also: potency is read from the fitted curve at half-maximal effect; as to activity change, negative = inhibition: series mostly up to about 92 µM
Sequence of Beta-2 adrenergic receptor (Homo sapiens) (P07550 whole entry, looked up): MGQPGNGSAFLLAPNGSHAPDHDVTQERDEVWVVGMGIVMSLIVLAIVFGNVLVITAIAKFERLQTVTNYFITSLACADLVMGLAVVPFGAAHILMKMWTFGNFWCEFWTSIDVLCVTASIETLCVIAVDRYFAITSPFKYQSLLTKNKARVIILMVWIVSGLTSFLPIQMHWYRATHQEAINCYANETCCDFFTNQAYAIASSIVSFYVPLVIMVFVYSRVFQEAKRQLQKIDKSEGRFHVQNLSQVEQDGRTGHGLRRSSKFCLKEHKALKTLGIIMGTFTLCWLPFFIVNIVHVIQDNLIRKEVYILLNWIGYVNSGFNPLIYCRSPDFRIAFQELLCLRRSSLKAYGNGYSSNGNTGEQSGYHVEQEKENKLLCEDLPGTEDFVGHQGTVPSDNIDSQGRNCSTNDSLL
In short: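 Cells (CHO, stable ADRB2 overexpression) incubated 18-20hr at 37C; compounds added from DMSO; agonist mix (1nM isoproterenol, 100uM IBMX, 25uM Ro-20-1724) added; 0.5hr RT; d2-cAMP and anti-cAMP-cryptate added; 1hr RT; 665/615 nm read.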

[16] = molecular target: Beta-2 adrenergic receptor (Homo sapiens) (UniProt P07550); assay: Adrenergic beta2 receptor (ADRB2) small molecule agonists, cell-based qHTS assay (AID 1963593);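 also: CHO cells stably overexpressing human ADRB2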
In short: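 CHO cells stably over-expressing ADRB2 were plated overnight at 37C, then dosed with compounds plus a stimulation mix containing 100uM IBMX and 25uM Ro-20-1724 for 0.5hr at room temperature. cAMP was measured by HTRF competition, 1hr.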

[17] = molecular target: D(2) dopamine receptor (Homo sapiens) (UniProt P14416); assay: Dopamine D2 receptor (DRD2) small molecule agonists, cell-based qHTS assay (AID 1963594); also: nearly all actives have a fitted effect of over 35% in size
Sequence of D(2) dopamine receptor (Homo sapiens) (P14416 whole entry, looked up): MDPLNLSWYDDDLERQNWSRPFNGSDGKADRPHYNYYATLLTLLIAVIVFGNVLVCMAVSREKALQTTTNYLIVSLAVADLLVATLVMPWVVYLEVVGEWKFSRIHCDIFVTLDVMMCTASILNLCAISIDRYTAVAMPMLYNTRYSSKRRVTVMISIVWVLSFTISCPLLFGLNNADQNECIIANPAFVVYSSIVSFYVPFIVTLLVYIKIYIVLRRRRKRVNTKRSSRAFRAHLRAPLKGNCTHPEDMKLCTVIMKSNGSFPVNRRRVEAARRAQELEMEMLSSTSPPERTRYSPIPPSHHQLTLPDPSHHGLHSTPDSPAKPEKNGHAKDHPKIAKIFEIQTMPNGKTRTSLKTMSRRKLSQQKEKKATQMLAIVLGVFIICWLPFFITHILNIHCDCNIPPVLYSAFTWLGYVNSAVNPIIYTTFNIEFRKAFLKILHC
In short: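 cAMP accumulation in DRD2-HEK293 cells measured by HTRF after 1 h detection; compounds added 10 min before NKH477 (200nM […]) forskolin-analogue stimulation, 30 min at room temperature, with Ro20-1724 present at 0.1 mM final.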

[18] = molecular target: D(2) dopamine receptor (Homo sapiens) (UniProt P14416); assay: Dopamine D2 receptor (DRD2) small molecule antagonists, cell-based qHTS assay (AID 1963595; active = well fitted inhibition curve with a large enough effect in the signal ratio in the repeat runs, with a control signal flat; the % refers to the signal ratio)
In short: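 In this cell-based antagonist screen, compounds act for 10 min at room temperature before a 30 min challenge with 12 nM quinpirole and 200 nM NKH477. cAMP is quantified by HTRF competition in DRD2-HEK293 cells containing 0.1 mM Ro20-1724.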

[19] = cAMP Responsive Elements (CRE) small molecule antagonists, cell-based qHTS assay (AID 1963591; active = well fitted inhibition curve with a large enough effect in the signal ratio in the repeat runs, not every such curve was filed as active; the % refers to the signal ratio)
In short: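 Antagonist mode: test compounds are co-incubated with the adenylyl cyclase activator NKH477 (0.25 uM final) on CRE-bla HEK293T cells for 3 h at 37 °C, followed by LiveBLAzer substrate loading.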

[20] = p53 small molecule agonists, cell-based qHTS assay with rat liver microsomes (AID 1963578)
In short: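 Quantitative HTS of the Tox21 10K library: p53RE-bla cells, rat liver microsomes plus NADPH at 0.5 mg/mL final each, 16 h at 37 C, beta-lactamase fluorescence detection.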
% is scaled to controls: 0 for no effect and ±100 for the full control effect.

CCC(C)S (centres undefined)
inactive: activity change, negative = cytotoxicity [1] -0.322% [at 3.27 µM] | activity change [2] -0.606% [at 2.04 µM, stronger effect = higher value] | activation [3] 1.34% [at 2.72 µM] | activation [4] 0.0986% [at 2.04 µM] | activation [5] 0.369% [at 2.33 µM] | activity change, negative = cytotoxicity [6] 2.56% [at 2.33 µM] | activity change, negative = cytotoxicity [7] 2.16% [at 2.33 µM] | activity change, negative = cytotoxicity [8] 10.6% [at 2.33 µM] | activation [9] -0.925% [at 2.33 µM] | activity, negative = inhibition [10] 36.9% [at 2.12 µM] | activation [11] 0.646% [at 2.65 µM] | activity, negative = inhibition [12] 18.7% [at 2.17 µM] | activation [13] 0.317% [at 2.72 µM] | activation [14] -0.121% [at 3.27 µM] | activity change, negative = inhibition [15] -1.77% [at 3.27 µM] | activation [16] 11% [at 3.27 µM] | activation [17] 5.57% [at 3.27 µM] | activity change, negative = inhibition [18] 2.46% [at 3.28 µM]

CNC(=O)[C@H]1O[C@@H](n2cnc3c(NCc4cc(Cl)ccc4OCc4cc(C)no4)ncnc32)[C@H](O)[C@@H]1N
inactive: Potency [1] | Potency [2] | Potency [3] | Potency [4] | Potency [5] | Potency [8] | Potency [9] | Potency [10] | Potency [11] | Potency [12] | Potency [13] | Potency [14] | Potency [19] | Potency [15] | Potency [17]

CCCCCCCC/C=C\CCCCCCCC(=O)OCCCC
inactive: activity change, negative = cytotoxicity [1] 4.3% [at 19 µM] | activity change [2] 1.13% [at 11.8 µM, stronger effect = higher value] | activation [3] 1.04% [at 15.8 µM] | activation [4] 0.0792% [at 11.8 µM] | activation [5] -3.86% [at 13.5 µM] | activation [20] -0.57% [at 13.6 µM] | activity change, negative = cytotoxicity [6] 0.909% [at 13.5 µM] | activity change, negative = cytotoxicity [8] 6.46% [at 13.5 µM] | activation [9] -0.177% [at 13.5 µM] | activity, negative = inhibition [10] -6.13% [at 12.7 µM] | activation [11] 5.55% [at 15.9 µM] | activation [13] -0.0084% [at 15.8 µM] | activation [14] 0.955% [at 19 µM] | activity change, negative = inhibition [19] -13.9% [at 18.9 µM] | activity change, negative = inhibition [15] -2.11% [at 19 µM] | activation [16] 25.8% [at 19 µM] | activation [17] -5.29% [at 19 µM] | activity change, negative = inhibition [18] -12.5% [at 18.9 µM]

O=S(=O)(O)c1ccccc1
inactive: Potency [1] | Potency [2] | Potency [3] | Potency [4] | Potency [6] | Potency [7] | Potency [8] | Potency [10] | Potency [11] | Potency [12] | Potency [13] | Potency [14] | Potency [19] | Potency [17] | Potency [18]

CC(C)CC(C)(O)C#CC(C)(O)CC(C)C (centres undefined)
59.9 µM (active) and inactive: Potency [15]
inactive: Potency [1] | Potency [2] | Potency [3] | Potency [4] | Potency [5] | Potency [6] | Potency [7] | Potency [8] | Potency [9] | Potency [10] | Potency [11] | Potency [12] | Potency [13] | Potency [14] | Potency [19] | Potency [16] | Potency [17] | Potency [18]

CO[C@@H]1[C@@H](O[C@@H]2O[C@H](C)[C@@H](O[C@H]3C[C@@](C)(O)[C@@H](O)[C@H](C)O3)[C@H](N(C)C)[C@H]2O)[C@@H](CC=O)C[C@@H](C)[C@@H](O[C@@H]2CC[C@H](N(C)C)[C@@H](C)O2)/C=C/C=C/C[C@@H](C)OC(=O)C[C@H]1OC(C)=O
inactive: Potency [1] | Potency [2] | Potency [3] | Potency [4] | Potency [5] | Potency [6] | Potency [8] | Potency [10] | Potency [11] | Potency [12] | Potency [13] | Potency [14] | Potency [19] | Potency [15] | Potency [17] | Potency [18]

NC1CCCCC1N (centres undefined)
inactive: Potency [1] | Potency [2] | Potency [3] | Potency [4] | Potency [5] | Potency [6] | Potency [7] | Potency [8] | Potency [9] | Potency [10] | Potency [11] | Potency [12] | Potency [13] | Potency [14] | Potency [19] | Potency [15] | Potency [17] | Potency [18]

Reference: PubChem BioAssay (Tox21)
